Source: PubChem BioAssay AID1159580 (chemical genetic matrix, 2015)
The campaign covered roughly 5,500 compounds. About 2,000 (36%) were called active. Inconclusive results (about 18%) are left out. No stated cut-off is given here; in the data, active means normalized growth mostly below about 0.91 (no sharp cut-off); inconclusive means no clear call, values can overlap the other calls; inactive means mostly above about 0.92. Some of the results follow.

Test: chemical genetic growth profiling, strain panel (AID 1159580);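 further: tested at 20 µM; growth read once vehicle control cultures reached saturation at 30 °C; 1 = growth at the plate median or of vehicle wells; lower values mean less growth of the strain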
Settings: S. cerevisiae deletion strains, growth OD

Measured: normalized growth

NC(=O)c1ccccc1
inactive: locus YAL040C, strain CLN3, active compounds read low 0.923 | locus YCL061C, strain MRC1 (second series), active compounds read low 1.01 | locus YER002W, strain NOP16, active compounds read low 0.988 | locus YGR078C, strain PAC10, active compounds read low 0.997 | locus YGR229C, strain SMI1, active compounds read low 1.04 | locus YNL153C, strain GIM3, active compounds read low 1.01 | locus YNL175C, strain NOP13, active compounds read low 0.972 | locus YNL197C, strain WHI3, active compounds read low 0.979 | locus YNL224C, strain SQS1, active compounds read low 0.997 | locus YOR083W, strain WHI5 (second series), active compounds read low 0.952
